Among the data in PubChem BioAssay (Tox21) are Potency values, retold here.

A number with no mark means an inactive call. Inconclusive results are not listed. Active and inactive are the calls of the source. Unless noted, calls follow the shape of the full dose curve.

A short description of experiment [1]: Nuclear factor erythroid 2-related factor 2/antioxidant responsive element (Nrf2/ARE) small molecule agonists: qHTS cell viability counter screen in human keratinocytes (AID 1919968; active = well fitted curve in the direction sought with a large enough effect in the repeat runs; an effect the other way counts as inactive or inconclusive; also: nearly all actives have a fitted effect of over 55% in size; also: potency is read from the fitted curve at half-maximal effect). The procedure, abridged: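 Stably transfected HaCaT (KeratinoSens), 1,500/well. Test agents in DMSO were applied for 23 h, 37 C/5% CO2. CellTiter-Fluor was incubated 1 h before the fluorescence read.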

Experiment [2] in a line: Nuclear factor erythroid 2-related factor 2/antioxidant responsive element (Nrf2/ARE) small molecule agonists: luciferase reporter gene qHTS assay in human keratinocytes (AID 1919969; also: nearly all actives have a fitted effect of over 35% in size; also: potency is read from the fitted curve at half-maximal effect). (In general: A reporter such as luciferase makes a cellular process visible.)
In experiment [3] the target is Gonadotropin-releasing hormone receptor (Homo sapiens) (UniProt P30968). The experiment is described as follows: Human gonadotropin-releasing hormone receptor (GnRHR) small molecule agonists, calcium flux assay in GnRHR-HEK293 cells (AID 1920063). Also: nearly all actives have a fitted effect of over 35% in size. The procedure, abridged: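 Stable human GnRHR HEK293 line. 18 h plating, then calcium dye for 1 h at 37 C. Agonist-mode compound addition from DMSO stocks; fluorescence monitored 3 min.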
In general terms: A change in cytosolic calcium serves as a functional read-out for many receptors and channels.

The target in experiment [4] is KiSS-1 receptor (Homo sapiens) (UniProt Q969F8). The experiment can be described thus: Human kisspeptin (KISS1R) small molecule agonists, calcium flux assay in KISS1R-HEK293 cells (AID 1920064; active = well fitted curve in the direction sought with a large enough effect in the repeat runs; an effect the other way counts as inactive or inconclusive). The procedure, abridged: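 After overnight (18 h) culture at 37 C/5% CO2, human KISS1R-HEK293 cells received calcium dye for 1 h, then test compound; emission at 540 nm (excitation 480 nm) was tracked for 3 min.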

A short description of experiment [5]: G protein-coupled receptor (GPCR) small molecule agonists, calcium flux assay: HEK293 wild type cell line counter screen (AID 1920065). The method, boiled down: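 Following 18 h incubation at 37 C/5% CO2, plates got calcium dye for 1 h; compounds, ATP or DMSO were then pinned in and fluorescence followed kinetically (480/540 nm).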
The nature of experiment [6]: p53 small molecule agonists, cell-based qHTS assay with human liver microsomes (AID 1963577). The procedure, abridged: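 p53RE-bla cells, 4,000/well, compound added after 5 h, with human liver microsomes 0.5 mg/mL and NADPH 0.5 mg/mL final; 16 h at 37 C, then LiveBLAzer 2 h RT, fluorescence.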
For orientation: qHTS replaces the single test concentration by a dilution series.

Experiment [7] in a line: p53 small molecule agonists, cell-based qHTS assay with rat liver microsomes (AID 1963578). The procedure, abridged:
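p53RE-bla cells, 4,000/well, pre-incubated 5 h, then given compounds plus rat liver microsomes (0.5 mg/mL final) and NADPH (0.5 mg/mL final). Incubation 16 h at 37 C; beta-lactamase reporter read by LiveBLAzer fluorescence after 2 h at room temperature.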

The nature of experiment [8]: p53 small molecule agonists, cell-based qHTS assay with human liver microsomes: qHTS cell viability counter screen (AID 1963579). Also: nearly all actives have a fitted effect of over 45% in size. The procedure, abridged: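 p53RE-bla cells, 4,000/well, dosed 5 hours after plating, with human liver microsomes (0.5 mg/mL final) plus NADPH (0.5 mg/mL final), 16 hours at 37 C. Viability read as CellTiter-Glo luminescence after 30 min at room temperature.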

A short description of experiment [9]: p53 small molecule agonists, cell-based qHTS assay with rat liver microsomes: qHTS cell viability counter screen (AID 1963580). Also: nearly all actives have a fitted effect of over 45% in size. The procedure, abridged:
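Cytotoxicity counter screen: intracellular ATP measured by CellTiter-Glo luminescence in the same wells as the beta-lactamase reporter read, on HCT-116 p53RE-bla cells exposed 16 h at 37 C to compounds with rat liver microsomes and NADPH, each 0.5 mg/mL final.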

The nature of experiment [10]: p53 small molecule agonists, cell-based qHTS assay: qHTS cell viability counter screen (AID 1963581). Also: nearly all actives have a fitted effect of over 45% in size. The method, boiled down: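 qHTS counter screen: 16 h compound exposure at 37 C of p53RE-bla HCT-116 cells (4,000 per well, seeded 5 h prior), cell viability by ATP luminescence.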
The nature of experiment [11]: p53 small molecule agonists, cell-based qHTS assay (AID 1963582; active = well fitted activation curve with a large enough effect in the signal ratio in the repeat runs, not every such curve was filed as active; the % refers to the signal ratio). The method, boiled down: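 Measured: fluorescence from cleaved LiveBLAzer substrate. System: p53RE-bla cells, 16 h compound treatment at 37 C, 2 h substrate step at room temperature.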
Experiment [12] can be described thus: cAMP Responsive Elements (CRE) small molecule agonists, cell-based qHTS assay (AID 1963590). The procedure, abridged: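 Test agents in DMSO were incubated 3 h at 37 C/5% CO2 with CRE-bla HEK 293T cells seeded 18 h earlier; LiveBLAzer B/G FRET substrate was added and read after 2 h at room temperature.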
Experiment [13] concerns the target Beta-2 adrenergic receptor (Homo sapiens) (UniProt P07550). The experiment is described as follows: Adrenergic beta2 receptor (ADRB2) small molecule antagonists, cell-based qHTS assay (AID 1963592). Also: series mostly up to about 92 µM; nearly all actives have a fitted effect of over 50% in size. The method, boiled down:
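Assay format: CHO-ADRB2 cells, 18-20hr seeding at 37C/5% CO2, then compound plus 1nM isoproterenol agonist mix for 0.5hr RT. Homogeneous time-resolved fluorescence cAMP detection after 1hr, expressed as 665/615 nm ratio.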

For experiment [14], the target named is D(2) dopamine receptor (Homo sapiens) (UniProt P14416). The experiment is described as follows: Dopamine D2 receptor (DRD2) small molecule agonists, cell-based qHTS assay (AID 1963594). Also: nearly all actives have a fitted effect of over 35% in size. The procedure, abridged:
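HEK293 cells stably expressing human DRD2, pre-treated with PDE inhibitor Ro20-1724 (0.1 mM final) and compound 10 min at room temperature, then stimulated with NKH477 (200nM […]) for 30 min. cAMP read by HTRF (665/620 nm).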

The target is the same in experiment [15]. The experiment is described as follows: Dopamine D2 receptor (DRD2) small molecule antagonists, cell-based qHTS assay (AID 1963595; active = well fitted inhibition curve with a large enough effect in the signal ratio in the repeat runs, with a control signal flat; the % refers to the signal ratio). The procedure, abridged: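 Cells were plated and grown for 24 h at 37 °C. Ro20-1724 (0.1 mM final) went in first, then compound for 10 min. NKH477 (200 nM) with quinpirole (12 nM) followed for 30 min at RT, then HTRF detection reagents for 1 h.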

Experiment [16] deals with 5-hydroxytryptamine receptor 2A (Homo sapiens) (UniProt P28223). The experiment is described as follows: 5-hydroxytryptamine receptor 2A (HTR2A) small molecule antagonists, cell-based qHTS assay (AID 1963586). Also: nearly all actives have a fitted effect of over 45% in size. The method, boiled down: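 CHO cells stably expressing human HTR2A were plated for 18 h at 37 C, then loaded with calcium dye for 1 h. Compounds were preincubated 5 min at room temperature before DOI (4 nM solution) was added. Kinetic fluorescence was read for 3 min.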

The target is the same in experiment [17]. The experiment can be described thus: 5-hydroxytryptamine receptor 2A (HTR2A) small molecule agonists, cell-based qHTS assay (AID 1963587). Also: nearly all actives have a fitted effect of over 30% in size. The procedure, abridged: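 CHO cells stably expressing human HTR2A, plated 18 h, loaded with calcium dye 1 h at 37 C. Agonist mode: compounds added and intracellular calcium fluorescence recorded kinetically for 2 min at 1 sec intervals.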

For experiment [18], the target named is Muscarinic acetylcholine receptor M1 (Homo sapiens) (UniProt P11229). The experiment is described as follows: Cholinergic receptor muscarinic 1 (CHRM1) small molecule antagonists, cell-based qHTS assay (AID 1963588). Also: nearly all actives have a fitted effect of over 40% in size. The method, boiled down: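 Compounds were tested at 15 concentrations in three independent runs. Dye-loaded CHRM1-CHO cells were exposed 5 min at room temperature before stimulation by acetylcholine added at 50nM. Intracellular calcium was read kinetically on FDSS for 3 min.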

The target is the same in experiment [19]. The experiment is described as follows: Cholinergic receptor muscarinic 1 (CHRM1) small molecule agonists, cell-based qHTS assay (AID 1963589). Also: nearly all actives have a fitted effect of over 35% in size. The procedure, abridged:
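Kinetic fluorescence (1 s intervals) of calcium-sensitive dye in human M1 CHO cells after compound addition; cells pre-incubated 18 h at 37 C/5% CO2 and dye-loaded 1 h.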

Experiment [20] is described as follows: cAMP Responsive Elements (CRE) small molecule antagonists, cell-based qHTS assay (AID 1963591; active = well fitted inhibition curve with a large enough effect in the signal ratio in the repeat runs, not every such curve was filed as active; the % refers to the signal ratio). The method, boiled down:
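Reporter line CRE-bla HEK 293T in dialyzed-FBS DMEM; cells preincubated 18 h, treated 3 h with compound plus NKH477 (0.25 uM final); LiveBLAzer FRET, 2 h RT.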

Beta-2 adrenergic receptor (Homo sapiens), sequence (P07550 whole entry, looked up): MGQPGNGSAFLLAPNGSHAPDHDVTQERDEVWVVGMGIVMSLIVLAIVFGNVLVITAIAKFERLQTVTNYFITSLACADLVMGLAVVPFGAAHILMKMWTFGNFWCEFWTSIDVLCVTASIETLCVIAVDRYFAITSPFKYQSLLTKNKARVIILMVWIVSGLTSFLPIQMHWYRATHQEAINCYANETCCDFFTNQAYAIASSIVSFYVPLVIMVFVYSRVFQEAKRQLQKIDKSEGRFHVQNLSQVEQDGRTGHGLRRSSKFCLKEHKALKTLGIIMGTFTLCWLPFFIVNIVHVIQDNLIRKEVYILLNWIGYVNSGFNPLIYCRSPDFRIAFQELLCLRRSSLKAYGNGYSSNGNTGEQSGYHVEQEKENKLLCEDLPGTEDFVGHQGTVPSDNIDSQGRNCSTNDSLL
D(2) dopamine receptor (Homo sapiens), sequence (P14416 whole entry, looked up): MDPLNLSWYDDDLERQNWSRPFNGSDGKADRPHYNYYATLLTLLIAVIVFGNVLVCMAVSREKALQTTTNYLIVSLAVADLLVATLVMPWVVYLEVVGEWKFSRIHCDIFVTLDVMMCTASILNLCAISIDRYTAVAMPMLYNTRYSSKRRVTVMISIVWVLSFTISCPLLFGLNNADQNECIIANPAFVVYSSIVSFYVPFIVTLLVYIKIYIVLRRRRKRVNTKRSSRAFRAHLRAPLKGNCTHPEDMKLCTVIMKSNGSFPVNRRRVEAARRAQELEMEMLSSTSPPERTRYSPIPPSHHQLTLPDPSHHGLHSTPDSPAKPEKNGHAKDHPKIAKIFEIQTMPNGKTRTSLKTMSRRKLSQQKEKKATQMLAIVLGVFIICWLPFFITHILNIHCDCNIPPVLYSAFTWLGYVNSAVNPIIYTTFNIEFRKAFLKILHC
Muscarinic acetylcholine receptor M1 (Homo sapiens), sequence (P11229 whole entry, looked up): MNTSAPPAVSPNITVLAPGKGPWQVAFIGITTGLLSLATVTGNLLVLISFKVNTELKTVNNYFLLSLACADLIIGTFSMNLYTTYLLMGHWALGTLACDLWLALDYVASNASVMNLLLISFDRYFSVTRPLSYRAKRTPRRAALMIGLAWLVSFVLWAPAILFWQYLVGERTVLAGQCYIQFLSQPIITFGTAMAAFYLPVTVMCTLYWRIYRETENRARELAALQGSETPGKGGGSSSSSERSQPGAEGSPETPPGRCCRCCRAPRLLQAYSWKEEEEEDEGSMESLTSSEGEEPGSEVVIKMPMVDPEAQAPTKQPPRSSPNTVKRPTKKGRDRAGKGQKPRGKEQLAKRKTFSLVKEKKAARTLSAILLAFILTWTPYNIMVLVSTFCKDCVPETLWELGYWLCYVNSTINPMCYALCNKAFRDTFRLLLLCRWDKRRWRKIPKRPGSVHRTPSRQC
Gonadotropin-releasing hormone receptor (Homo sapiens), sequence (P30968 whole entry, looked up): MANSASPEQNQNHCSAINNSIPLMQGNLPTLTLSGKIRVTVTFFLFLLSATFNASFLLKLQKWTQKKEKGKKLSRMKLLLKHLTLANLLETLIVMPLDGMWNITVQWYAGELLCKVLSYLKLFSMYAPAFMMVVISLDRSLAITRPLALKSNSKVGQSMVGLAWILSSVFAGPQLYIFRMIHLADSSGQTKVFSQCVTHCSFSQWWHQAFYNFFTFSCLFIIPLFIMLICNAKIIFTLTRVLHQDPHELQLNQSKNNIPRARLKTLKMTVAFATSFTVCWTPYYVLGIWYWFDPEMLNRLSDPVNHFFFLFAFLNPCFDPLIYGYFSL
5-hydroxytryptamine receptor 2A (Homo sapiens), sequence (P28223 whole entry, looked up): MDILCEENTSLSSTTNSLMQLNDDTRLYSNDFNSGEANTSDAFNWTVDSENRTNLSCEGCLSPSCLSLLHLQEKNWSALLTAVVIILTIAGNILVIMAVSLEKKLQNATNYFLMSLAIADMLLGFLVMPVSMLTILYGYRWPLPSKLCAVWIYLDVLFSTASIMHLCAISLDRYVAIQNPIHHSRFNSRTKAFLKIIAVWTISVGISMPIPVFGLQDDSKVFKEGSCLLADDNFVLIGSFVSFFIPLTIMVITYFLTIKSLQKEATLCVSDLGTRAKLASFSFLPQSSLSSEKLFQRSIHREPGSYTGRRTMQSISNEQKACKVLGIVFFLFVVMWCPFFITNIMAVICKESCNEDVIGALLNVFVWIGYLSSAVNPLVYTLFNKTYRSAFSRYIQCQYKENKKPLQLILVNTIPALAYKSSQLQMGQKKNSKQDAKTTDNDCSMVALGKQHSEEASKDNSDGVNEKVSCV
KiSS-1 receptor (Homo sapiens), sequence (Q969F8 whole entry, looked up): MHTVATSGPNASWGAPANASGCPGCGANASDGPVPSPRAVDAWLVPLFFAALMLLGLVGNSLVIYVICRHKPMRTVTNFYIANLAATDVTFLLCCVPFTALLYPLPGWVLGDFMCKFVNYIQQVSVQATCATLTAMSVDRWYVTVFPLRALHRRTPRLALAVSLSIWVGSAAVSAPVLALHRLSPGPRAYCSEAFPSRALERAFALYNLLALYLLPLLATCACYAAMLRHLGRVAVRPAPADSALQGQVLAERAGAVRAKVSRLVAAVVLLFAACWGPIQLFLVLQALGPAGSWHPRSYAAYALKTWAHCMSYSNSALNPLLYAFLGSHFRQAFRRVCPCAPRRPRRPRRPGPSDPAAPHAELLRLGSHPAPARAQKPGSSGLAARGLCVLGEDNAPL

For `S=C=Nc1cccc2ccccc12`, the results for the Potency in experiment [1] and in experiment [2] were 27 µM (active) and 15.2 µM (active), respectively. The Potency result in experiment [3], in experiment [4], in [5], in experiment [6], in experiment [7] and in experiment [8] was “inactive” each time. In addition, the Potency entry in experiment [9], in experiment [10], in experiment [11], in experiment [12], in [13] and in experiment [14] was “inactive” throughout. For the same molecule, the Potency entry in experiment [15] was “inactive”.
For `CCCCCCCCP(=O)(O)O`, the Potency entry in experiment [1], in experiment [2], in experiment [3], in [4], in experiment [5] and in experiment [6] was “inactive” throughout. Further, the Potency result in experiment [7], in [8], in [9], in [10], in [16] and in experiment [17] was “inactive” throughout. The Potency entry in [18], in experiment [19], in experiment [12], in [20], in experiment [13] and in experiment [14] was “inactive” in each case. In addition, the Potency entry in experiment [15] is “inactive”.
On to `CCOC(=O)C1(c2ccccc2)CCN(CCc2ccc(N)cc2)CC1`, for which the Potency result in [1], in experiment [2], in [3], in experiment [4], in [5] and in [6] was “inactive” in each case. Further, the Potency entry in experiment [7], in experiment [8], in experiment [9], in experiment [10], in experiment [11] and in experiment [17] was “inactive” each time. The Potency result in [19], in experiment [12], in experiment [20], in experiment [13] and in [15] was “inactive” in each case.
Regarding `CC(C)(C)NCC(O)c1ccccc1Cl` (stereo not drawn), the Potency result in experiment [1], in [2], in experiment [3], in experiment [4], in experiment [5] and in [6] was “inactive” throughout. The Potency result in experiment [7], in experiment [8], in [9], in [10], in [11] and in experiment [17] was “inactive” each time. The Potency entry in [19], in experiment [20] and in [13] was “inactive” in each case.
As to `OC(Cn1cncn1)(c1ccc(F)cc1)c1ccccc1F` (stereo not drawn), the Potency result in experiment [1], in experiment [2], in experiment [3], in [4], in [5] and in [6] was “inactive” in each case. For the same molecule, the Potency result in experiment [7], in experiment [8], in [9], in experiment [10], in experiment [11] and in [17] was “inactive” in each case. Besides, the Potency result in experiment [19], in [12], in experiment [20], in experiment [13], in experiment [14] and in [15] was “inactive” in each case.
As for `Brc1ccccc1`, the Potency result in [1], in experiment [2], in [3], in experiment [4], in experiment [5] and in [6] was “inactive” each time. The Potency result in experiment [7], in [8], in experiment [9], in experiment [10], in experiment [11] and in experiment [12] was “inactive” throughout. Also, the Potency entry in [20], in experiment [13], in [14] and in experiment [15] was “inactive” in each case.
Regarding `CCSC(C)CC1CC(=O)C(/C(CC)=N/OC/C=C/Cl)=C(O)C1` (stereo not drawn), the Potency result in experiment [1], in experiment [2], in experiment [3], in [4], in [5] and in experiment [6] was “inactive” each time. Besides, the Potency entry in experiment [7], in experiment [8], in [9], in experiment [10], in experiment [16] and in experiment [17] was “inactive” throughout. Moreover, the Potency result in experiment [18], in [19], in experiment [12], in experiment [20], in experiment [14] and in [15] was “inactive” throughout.
